Measurements published in PubChem BioAssay (NCI).
This is part of a sample that, as a whole, favours compounds with a hit. Of some 83,000 tested, about 20% had one in any assay.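 96-well plates, one dose, 48 hours. Percent growth reported; active if below 10.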 Calls of active or inactive are those of the source.

How the values were obtained:
Test in all cases: NCI-60 one-dose screen, 48 h (100 = growth as untreated, 0 = no growth, -100 = all killed)
[1] = system: HCT-15 colon; conditions: 10 µM unless noted
[2] = system: HT29 colon; conditions: 10 µM unless noted
[3] = system: SNB-75 CNS; conditions: 10 µM unless noted
[4] = system: SNB-19 CNS; conditions: 10 µM unless noted
[5] = system: U251 CNS; conditions: 10 µM unless noted
[6] = system: PC-3 prostate; conditions: 10 µM unless noted
[7] = system: SK-MEL-5 melanoma; conditions: 10 µM unless noted
[8] = system: LOX IMVI melanoma; conditions: 10 µM unless noted
[9] = system: SK-MEL-28 melanoma; conditions: 10 µM unless noted
[10] = system: SK-MEL-2 melanoma; conditions: 10 µM unless noted
[11] = system: EKVX NSCLC; conditions: 10 µM unless noted
[12] = system: SN12C renal; conditions: 10 µM unless noted
[13] = system: UO-31 renal; conditions: 10 µM unless noted
[14] = system: TK-10 renal; conditions: 10 µM unless noted
[15] = system: ACHN renal; conditions: 10 µM unless noted
[16] = system: CAKI-1 renal; conditions: 10 µM unless noted
[17] = system: A498 renal; conditions: 10 µM
[18] = system: HL-60(TB) leukemia; conditions: 10 µM unless noted
[19] = system: CCRF-CEM leukemia; conditions: 10 µM unless noted

Row | SMILES | growth [1] | growth [2] | growth [3] | growth [4] | growth [5] | growth [6] | growth [7] | growth [8] | growth [9] | growth [10] | growth [11] | growth [12] | growth [13] | growth [14] | growth [15] | growth [16] | growth [17] | growth [18] | growth [19]
1 | O=C(O)C1C(C(=O)O)C2(Cl)C(Cl)=C(Cl)C1(Cl)C2(Cl)Cl.[Hg] (stereo not given) | 87% (inactive) | 82.2% (inactive) | 86.6% (inactive) | 96.9% (inactive) | 44.7% (inactive) | 76.2% (inactive) | 85.3% (inactive) | 85.2% (inactive) | 96.7% (inactive) | 102% (inactive) | 102% (inactive) | 87.4% (inactive) | 111% (inactive) | 144% (inactive) | 99% (inactive) | 101% (inactive) | 149% (inactive) | 68.9% (inactive) | 71.8% (inactive)
2 | c1ccc(Nc2nc(-c3ccccc3)c[se]2)cc1 | 86.9% (inactive) | 102% (inactive) | 83% (inactive) | 91.7% (inactive) | 84.4% (inactive) | 83.6% (inactive) | 89.2% (inactive) | 93.5% (inactive) | 98.8% (inactive) | 105% (inactive) | 70.3% (inactive) | 86.2% (inactive) | 46.2% (inactive) | 83.5% (inactive) | 84% (inactive) | 55.7% (inactive) | 55.9% (inactive) | 102% (inactive) | 101% (inactive)
3 | COc1cc(/C=C/[N+](=O)[O-])c([N+](=O)[O-])cc1OC | -45.2% (active) | -66% (active) | 55.3% (inactive) | 96.3% (inactive) | 15.7% (inactive) | 51.5% (inactive) | 56.2% (inactive) | -68.1% (active) | 38.4% (inactive) | -6.72% (active) | 65.9% (inactive) | 22% (inactive) | -49.5% (active) | -18.3% (active) | -46.4% (active) | -50% (active) | 109% (inactive) | -7.54% (active) | 5.8% (active)
4 | CCCC[C@H](NC(=O)[C@H]1CCCN1C)C(=O)N(C)[C@H](C[C@@H](OC(C)=O)c1nc(C(=O)N[C@@H](Cc2ccccc2)C[C@H](C)C(=O)OCC)cs1)C(C)C | 19.1% (inactive) | 1.99% (active) | 51.5% (inactive) | 38.4% (inactive) | 8.61% (active) | 13% (inactive) | -25.1% (active) | 20.8% (inactive) | 71.3% (inactive) | 52% (inactive) | 41.3% (inactive) | 23.6% (inactive) | 40.2% (inactive) | 16.4% (inactive) | 17.5% (inactive) |  | -11.7% (active) | -28.7% (active) | 11.1% (inactive)
5 | Fc1ccc2c(c1)c(-c1nc(-c3c[nH]c4ncccc34)cs1)cn2CCN1CCOCC1 | 27.2% (inactive) | 47.7% (inactive) | 32.9% (inactive) | 63.7% (inactive) | 51.7% (inactive) | 23.3% (inactive) | 32.2% (inactive) | 56.7% (inactive) | 75.8% (inactive) | 67.4% (inactive) | 32.8% (inactive) | 65.8% (inactive) | 25.5% (inactive) | 64.1% (inactive) | 48.3% (inactive) |  | 74.1% (inactive) | 48.1% (inactive) | 35.2% (inactive)
6 | CC(C)CCC(=O)O[C@H]1CC[C@H]2[C@@H]3CCC4=CC(=O)CC[C@]4(C)[C@H]3CC[C@]12C | 97.4% (inactive) | 106% (inactive) | 82.6% (inactive) | 105% (inactive) | 99.2% (inactive) | 92.8% (inactive) | 96.5% (inactive) | 97.9% (inactive) | 99.8% (inactive) | 115% (inactive) | 73.9% (inactive) | 107% (inactive) | 82.1% (inactive) | 100% (inactive) | 98.5% (inactive) |  | 77.2% (inactive) | 108% (inactive) | 104% (inactive)
7 | CN1CCC(O)(c2ccc(F)cc2)C(C(=O)c2ccc(F)cc2)C1 (stereo not given) | 107% (inactive) | 122% (inactive) | 113% (inactive) | 95.1% (inactive) | 107% (inactive) | 98.4% (inactive) | 102% (inactive) | 94.3% (inactive) | 121% (inactive) | 91.2% (inactive) | 106% (inactive) | 104% (inactive) | 84.7% (inactive) | 110% (inactive) | 101% (inactive) | 104% (inactive) | 104% (inactive) | 134% (inactive) | 85.2% (inactive)
